Source: PubChem BioAssay
Most compounds without a hit are left out; they make up all but 4.5% or so of the library.
PrPC surface inh: cell surface PrPC inhibition, primary TR-FRET screen; inhibition, % at 13.8 µM; TR-FRET read-out; P04156; 0.43% of 370,000 active; in the data active = inhibition above about 24%
BJeLR lethal: kills HRASV12-expressing BJeLR cells; inhibition, % (test concentration not listed); BJeLR (HRASV12) viability, CellTiter-Glo ATP luminescence, 48 h; 0.17% of 300,000 active; AID 1554; in the data active = inhibition above about 50%
Mtb FBA inh: Mtb fructose-bisphosphate aldolase inhibition. inhibition, % at 1 µM. 2.3% of 360,000 active. purified M. tuberculosis FBA, fluorescence read-out. P9WQA3; in the data active = inhibition above about 27%
Target sequence (P9WQA3 whole entry, looked up): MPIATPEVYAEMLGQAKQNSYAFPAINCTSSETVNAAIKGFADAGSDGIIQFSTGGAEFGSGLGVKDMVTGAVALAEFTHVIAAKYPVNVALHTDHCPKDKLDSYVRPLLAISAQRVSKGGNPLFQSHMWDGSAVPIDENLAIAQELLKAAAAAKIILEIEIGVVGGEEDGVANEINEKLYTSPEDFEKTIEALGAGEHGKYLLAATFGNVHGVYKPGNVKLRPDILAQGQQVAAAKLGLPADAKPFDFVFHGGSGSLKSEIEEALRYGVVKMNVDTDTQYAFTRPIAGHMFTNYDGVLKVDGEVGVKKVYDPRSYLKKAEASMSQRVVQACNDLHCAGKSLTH
GDH-TPI inh: inhibits GDH-TPI coupling enzymes, artifact for Mtb FBA screen; 1.2% of 360,000 active; inhibition, % at 4.8 µM; GDH-TPI coupled enzyme counterscreen, NADH absorbance; AID 588335; in the data active = inhibition above about 30%
PrP 5UTR inh: inhibition of PrP 5' UTR reporter expression. cell-based PrP 5' UTR mRNA reporter, plate reader. AID 488862. inhibition, % (test concentration not listed). 0.35% of 340,000 active; in the data active = inhibition above about 52%
PfHsp40 yeast: compounds rescuing yeast from Plasmodium falciparum HSP40 toxicity; 0.68% of 340,000 active; AID 504582; S. cerevisiae expressing PfHsp40, growth rescue, ATP luminescence; growth rescue, % at 12.5 µM; in the data active = growth rescue above about 28%, passing the limit was not always enough;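 note: yeast W303a lacking pdr1 and pdr3 grown in galactose medium; growth measured after three days at 30 °C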
Numbers stand for hits; – = inactive; · = no result shown; + = active, no number.

SMILES	PrPC surface inh	BJeLR lethal	Mtb FBA inh	GDH-TPI inh	PrP 5UTR inh	PfHsp40 yeast
CC(=O)Oc1cc(OC(C)=O)c2c(C)cc(=O)oc2c1	–	–	+	–	–	–
CCCc1ccc(Oc2cn[nH]c2-c2ccc(O)c(C)c2O)cc1	–	–	–	–	–	83
O=C(O)c1ccc(/C=C(\c2nc3ccccc3[nH]2)c2nc3ccccc3s2)cc1	–	–	–	65	–	–
C=CCN1C(=O)[C@H](CC(=O)NCc2cccs2)[C@@]2(C(=O)OCC)CCCC=C12	–	·	·	·	·	·
Cc1ccc(F)cc1C(=O)N1CCCC(c2cc(C(=O)Nc3ccccc3Cl)no2)C1 (centres undefined)	–	·	–	–	·	·
CCOc1cccc(/C=C/c2ccc3cccc(O)c3n2)c1OC	–	–	–	–	·	168
CCOc1ccc(NCc2cc3c(C(C)(C)C)nn(-c4ccccc4)c3[nH]c2=O)cc1	–	–	–	–	–	42.6
Nc1ccc(Cl)cc1C(=O)OCC(=O)NC1CCS(=O)(=O)C1 (centres undefined)	–	–	90	–	–	–
Cc1ccc2nc(-c3cccc(N)c3)[nH]c2c1	–	–	137	–	–	–
COc1cccc(Oc2c(C)oc3c(CN4CCCC4)c(O)ccc3c2=O)c1	–	–	173	–	–	–
CC1(C(=O)NCCc2ccccc2)Cc2c(-c3ccccc3)ccnc2O1 (centres undefined)	–	·	–	–	·	·
CCOc1ccc(CCNC(=O)c2cc3ccsc3n2C)cc1OC	–	·	·	·	·	·
COc1ccc(NC(=O)C2(C)CCN2Cc2cccc(OC)c2OC)cc1OC (centres undefined)	–	·	–	–	·	·
COc1ccc(-c2ccc3c(c2)C2CC3CCN2C(=O)C2CCCCC2)cc1 (centres undefined)	–	·	–	–	–	–
COc1c(OC(C)=O)c(=O)n2c3ccccc3c3ccnc1c32	–	–	–	–	–	27.1
COC(=O)CNC(=O)c1cc(-c2ccncc2)nc2ccc(C)cc12	–	–	·	·	–	–
Cc1cccc(-c2noc(-c3ccccc3C(=O)NCC3CCCO3)n2)c1 (centres undefined)	–	–	–	–	–	–
COc1ccc(/C=C2\Oc3cc(OCC(=O)N4CCC[C@H]4C(=O)O)ccc3C2=O)c(OC)c1OC	–	–	–	38.2	–	–
COc1ccc(OC)c(/C=C2\Oc3cc(OCC(=O)N4CC(O)C[C@H]4C(=O)O)ccc3C2=O)c1 (some centres undefined)	–	–	–	40.2	–	–
OCc1ccc(-c2cncc3nccn23)cc1	–	·	+	–	·	·
O=C(O)c1ccc(/C=N/Nc2ncc(C(F)(F)F)cc2Cl)cc1	–	–	–	37	–	–
O=c1[nH]c2cc(O)ccc2c2ccccc12	–	·	–	–	·	·
CC(=O)N[C@H]1C[C@@H]1c1ccccc1	–	–	–	–	–	–
O=C(NNC(=S)Nc1cccc(C(F)(F)F)c1)c1ccc(Cl)cc1Cl	–	–	–	–	–	36
O=C(N/N=C/C=C\c1ccccc1[N+](=O)[O-])c1ccccn1	–	–	–	–	–	–
SMILES	PrPC surface inh	BJeLR lethal	Mtb FBA inh	GDH-TPI inh	PrP 5UTR inh	PfHsp40 yeast
COc1cccc(-c2cc3nc(-c4ccco4)cc(N4CCN(C(C)=O)CC4)n3n2)c1	–	·	·	·	·	·
CC(C)(O[C@@H]1O[C@H](CO)[C@@H](O)[C@H](O)[C@H]1O)[C@H]1Cc2cc3ccc(=O)oc3cc2O1	–	–	+	33	–	–
O=C1/C(=C/c2cccs2)SC(=S)N1NS(=O)(=O)c1ccccc1	–	–	–	–	–	222
CCOC(=O)Cc1nc(N2CCN(CCN)CC2)c2c(C)c(C(=O)OCC)sc2n1	–	·	·	·	·	·
CC(=O)c1c(C)[nH]c(C(=O)Nc2ccccc2C)c1C	–	·	·	·	·	·
COc1cccc(-c2cc(C(F)(F)F)n3nc(N)nc3n2)c1	–	–	–	36	–	–
O=C1/C(=C/c2ccc(C(=O)O)cc2)CCC/C1=C\c1ccc(C(=O)O)cc1	–	–	–	33	–	–
N#Cc1c(C(F)(F)F)cc(-c2ccccc2)[nH]c1=O	–	–	+	–	–	–
CCCC(=O)NC(c1ccc(OCC)cc1)c1ccc(OC)c(OC)c1 (centres undefined)	–	–	156	–	·	·
COc1ccccc1-c1nc(C#N)c(N2CCCCCC2)o1	–	–	+	–	–	–
Cc1c(OCC(=O)N[C@@H](Cc2ccccc2)C(=O)O)ccc2c3c(c(=O)oc12)CCC3	–	–	–	–	–	–
CC(C)CCNC(=O)[C@H]1COC(O)([C@H](Cc2ccccc2)NC(=O)[C@@H](NC(=O)OCc2ccccc2)C(C)C)CN1C (some centres undefined)	–	·	·	·	·	·
CC(=O)c1ccc(Nc2nc(C(C)N)cs2)cc1 (centres undefined)	–	·	–	31.2	·	·
COc1cccc(Cn2c3ccc(NC(=O)CC(C)C(F)(F)F)cc3c(=O)n2C)c1 (centres undefined)	–	·	143	–	·	·
Cc1ccc(CC(=O)O/N=C(\N)c2ccccn2)cc1	–	–	–	–	–	–
O=C1CC(N2CCSCC2)C(=O)N1c1cccc(Cl)c1 (centres undefined)	–	–	–	–	–	–
COc1ccc2c(C(c3ccccc3O)C3CCCN3S(=O)(=O)c3ccc(C)cc3)cn(C)c2c1 (centres undefined)	–	·	·	·	·	·
Cc1cccc(C)c1NC(=O)C1(C)CCC(=O)N1c1cc(C(C)(C)C)nn1C (centres undefined)	–	·	–	·	·	·
O=C1C(SCCO)=C(SCCO)C(=O)c2ccccc21	64.9	·	–	–	–	–
COCCCNC(=O)c1cc2c(=O)n3cccc(C)c3nc2n(C(C)C)c1=N	–	–	+	–	–	–
O=C(c1cccs1)N(c1cccc(Cl)c1)C1C=CS(=O)(=O)C1 (centres undefined)	–	–	–	–	–	–
O=C(N/N=C/C=C/c1ccccc1)c1cc(C2CC2)[nH]n1	–	–	–	67	–	–
COc1ccc(-c2cn[nH]c2-c2ccc(OCc3ccccc3)cc2O)cc1	–	–	–	–	–	115
COc1cc(/C=N/NC(=O)c2c(C)nc3ccc(Cl)cn23)cc(OC)c1OC	–	–	–	36.0	–	–
COc1ccc(-c2nc3ccc([N+](=O)[O-])cc3[nH]2)cc1	–	–	–	–	–	–
SMILES	PrPC surface inh	BJeLR lethal	Mtb FBA inh	GDH-TPI inh	PrP 5UTR inh	PfHsp40 yeast
CC1(C(=O)Nc2c(F)c(F)c(F)c(F)c2F)CC1(Br)Br (centres undefined)	–	–	–	–	–	–
COc1ccc2c(c1C(=O)/C=C/c1ccccc1)OC(C)(C)C=C2	–	·	·	·	·	·
CCCCCCCCN1C(=O)[C@@H](CC(=O)NCc2ccccc2)C[C@@]2(C(=O)OC)C1=C[C@H](COCc1ccccc1)O[C@@H]2C	–	·	·	·	·	·
Cc1ccc(CS(=O)(=O)c2ncc(Cl)c(C(=O)Nc3ccc(OC(F)F)cc3)n2)cc1	–	–	–	–	–	–
CC1C(=O)Nc2ccccc2N1C(=O)c1ccccc1 (centres undefined)	–	–	–	–	–	–
CCn1c(SC(C)C(=O)NCC2CCCO2)nc2ccccc21 (centres undefined)	–	·	–	–	–	–
CCc1c(C)nc(SCC(=O)Nc2nc(-c3ccc(OC)cc3)cs2)[nH]c1=O	–	–	–	–	–	–
O=c1cc(-c2ccc(O)c(-c3c(O)cc(O)c4c(=O)cc(-c5ccc(O)cc5)oc34)c2)oc2cc(O)cc(O)c12	–	–	–	33.5	–	–
CCOC(=O)N/N=C\c1ccc(-c2cccc(C(F)(F)F)c2)o1	–	–	–	–	–	–
